Laboratory results: PubChem BioAssay (NCI)
Where “and” joins values, the source holds several entries; their conditions need not be identical. Equal values may be shown once. The panel holds about 83,000 compounds, 20% with a hit somewhere; the sample as a whole holds those more often.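 The test compound was applied at a single concentration to cells in 96-well plates for 48 hours, and percent growth was recorded.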 Calls of active or inactive are those of the source.

System: OVCAR-4 ovarian
Assay: NCI-60 one-dose screen, 48 h (100 = growth as untreated, 0 = no growth, -100 = all killed)
Details: 10 µM
Protocol: Growth inhibition of the OVCAR-4 human tumor cell line is measured as a screen for anti-cancer activity. Cells are grown in 96 well plates and exposed to the test compound for 48 hours. Compounds are tested at a single concentration, which is 10^-5 M for most compounds. The reported endpoint is percent growth (GI% or GIPRCNT), where numbers from 0 - 100% represent growth inhibition, and numbers from -100% - 0 represent cell death. For example, a value of 40 represents 60% growth inhibition. A value of 0 means no net growth occurred over the course of the experiment. A value of -40 indicates 40% of cells at the beginning of the experiment died by the end of the experiment. A value of -100 means all cells are dead at the end of the experiment.
NCI-60 Human Tumor Cell Lines Screen was performed using the standard one-dose NCI protocol, which is described in more detail at https://dtp.cancer.gov/discovery_development/nci-60/default.htm.
Compounds with GIPRCNT values below 10 were considered active. Activity score was based on GIPRCNT using the following formula: […]
Score is 0 for GIPRCNT values of 100 or above, 50 for GIPRCNT values of 0, and 100 for GIPRCNT values of -100.

Structure (SMILES)	growth
CN1C(=O)[C@]23SSC1(C)C(=O)N2[C@H]1Nc2ccccc2C1([C@@]12c4ccccc4N[C@@H]1N1C(=O)C4(C)SS[C@]1(C(=O)N4C)[C@H]2O)[C@@H]3O (stereo not given in full)	-98.7% (active)
CC(=O)O[C@@H]1[C@@H]2O[C@H]2[C@@](C)(O)C(=O)[C@@H](C)C/C=C/[C@H]2[C@@H]3O[C@]3(C)[C@@H](C)C3[C@H](Cc4ccccc4)NC(=O)[C@@]312 (stereo not given in full)	55.8% (inactive)
CC1=C2C(=C[C@@](C)(C=O)[C@@H]2O)C(=O)[C@](C)(O)C12CC2	19.3% (inactive)
C=C1[C@@H](C)C2[C@H](Cc3ccccc3)NC(=O)[C@]23[C@H](OC(C)=O)/C=C/[C@@](C)(O)C(=O)[C@@H](C)C/C=C/[C@H]3[C@@H]1O (stereo not given in full)	34.7% (inactive)
CC1=C2C(=C[C@@](C)(COS(C)(=O)=O)[C@@H]2O)C(=O)[C@](C)(O)C12CC2	-0.135% (active)
CN(CCF)/N=N/c1nc[nH]c1C(N)=O	44.2% (inactive)
COc1cc2c(cc1OC)[C@@H]1N(CC2)C(=O)c2ccccc2[C@@]1(C)C(=O)O	105% (inactive)
CC1=C[C@H]2O[C@@H]3C[C@@H](O)[C@](C)([C@@]2(C)CC1)[C@@]31CO1	32% (inactive)
CCC(C)[C@H]1C(=O)O[C@H](C(C)C)C(=O)N(C)[C@@H](C(C)C)C(=O)O[C@H](C(C)C)C(=O)N(C)[C@@H](C(C)C)C(=O)O[C@H](C(C)C)C(=O)N1C (stereo not given in full)	20.3% (inactive)
CC1=C2C(=C[C@@](C)(COC(=O)c3ccc(S(=O)(=O)F)cc3)[C@@H]2O)C(=O)[C@](C)(O)C12CC2	-33.5% (active)
CC1=C[C@H]2O[C@@H]3C[C@H]4OC(=O)/C=C\C=C\[C@H]([C@@H](C)O)OCC[C@@H](C)[C@H](O)C(=O)OC[C@@]2(CC1)[C@]4(C)[C@]31CO1	-19% (active)
CCCCCCCCCC(=O)N[C@@](C)(CC)C(=O)N1CCC[C@H]1C(=O)N[C@@H](CC(C)C)C(=O)N[C@@](C)(CC)C(=O)N[C@@H](CCC(N)=O)C(=O)N[C@H](CCC(N)=O)C(=O)NC(C)(C)C(=O)NC(C)(C)C(=O)N[C@@H](CCC(N)=O)C(=O)N[C@H](CC(C)C)C(=O)N[C@H](CO)CC(C)C	-38.1% (active) and -35.2% (active)
CC(=O)O[C@@H]1C[C@H]2O[C@@H]3C=C(C)CC[C@]3(C)[C@]1(C)[C@]21CO1	-1.86% (active)
COc1cc(C)c(-c2ccc(OC)c(=O)cc2C)c(OC)c1OC	70.9% (inactive) and 96.9% (inactive)
COC1[C@@H]2C[C@H]3C(C)(C)O[C@@](C/C=C(/C)C(=O)O)(C2=O)[C@]32Oc3c(CC=C(C)C)c4c(c(O)c3C(=O)[C@H]12)C=CC(C)(C)O4 (stereo not given in full)	-33.7% (active)
C[C@@H]1C[C@H]2C(=O)O[C@@H](C)C(NC(=O)[C@H](Cc3cc(F)cc(F)c3)NC(=O)Nc3ccc(OS(=O)(=O)F)cc3)C(=O)N3CCC[C@H]3C(=O)N3CCO[C@H](C)[C@H]3C(=O)N[C@@H](CO)C(=O)N2C1 (stereo not given in full)	26.2% (inactive)
NC1CCc2cc(O)c(O)cc2C1 (stereo not given)	98.7% (inactive)
C/C=C/CC(C)C(O)[C@H](NC(=O)[C@@H]1CCCN1C(=O)C(C)(C)NC(=O)CCCCCCCCC)C(=O)N[C@@](C)(CC)C(=O)N[C@@H](CCC(N)=O)C(=O)N[C@H](CCC(N)=O)C(=O)NC(C)(C)C(=O)N[C@@](C)(CC)C(=O)N[C@@H](CCC(N)=O)C(=O)N[C@H](CC(C)C)C(=O)N[C@H](CO)CC(C)C (stereo not given in full)	106% (inactive) and 19.2% (inactive)
COc1cc2c(O[C@@H]3OC[C@H](OC(C)=O)[C@H](OC(C)=O)[C@H]3O)c3c(c(-c4ccc5c(c4)OCO5)c2cc1OC)C(=O)OC3	51.4% (inactive)
C/C=C/CC(C)C(O)[C@H](NC(=O)[C@@H]1CCCN1C(=O)C(C)(C)NC(=O)CCCCCCCCC)C(=O)N[C@@](C)(CC)C(=O)N[C@@H](CCC(N)=O)C(=O)N[C@H](CCC(N)=O)C(=O)NC(C)(C)C(=O)NC(C)(C)C(=O)N[C@@H](CCC(N)=O)C(=O)N[C@H](CC(C)C)C(=O)N[C@H](CO)CC(C)C (stereo not given in full)	81% (inactive) and 87.9% (inactive)

Structure (SMILES)	growth
CC1=C(CN(O)C(N)=O)C2=C(C)C3(CC3)[C@](C)(O)C(=O)C2=C1	13.7% (inactive)
CC1=C(CCC=NNC(N)=O)C2=C(C)C3(CC3)[C@@](C)(O)C(=O)C2=C1	-33.3% (active)
Cc1ccc(CNc2nc3ccc(OC/C(=C/F)CN)cc3o2)cn1	88.1% (inactive)
COC(=O)[C@H]1[C@@H](O)[C@@]2(O)c3c(OC)cc(OC)cc3O[C@@]2(c2ccc(OC)cc2)[C@@H]1c1ccccc1	2.23% (active)
N#Cc1c(-n2c(Br)c(Br)c3cc(Br)ccc32)[nH]c2c(Br)cc(Br)cc12	20.4% (inactive)
CC1=C2C(=C[C@@](C)(COC(=O)c3ccc(S(=O)(=O)F)cc3)[C@@H]2OC(=O)c2ccc(S(=O)(=O)F)cc2)C(=O)[C@](C)(O)C12CC2	-9.11% (active)
COc1cccc2c1cc([N+](=O)[O-])c1c(C(=O)O)cc3c(c12)OCO3	108% (inactive)
CC1=C2C(=O)[C@](C)(CO)C=C2C(=O)[C@](C)(O)C12CC2	44.4% (inactive)
CC1=C[C@H]2O[C@@H]3C[C@H]4OC(=O)/C=C\C=C\[C@H]([C@@H](C)O)OCC/C(C)=C/C(=O)OC[C@@]2(CC1)[C@]4(C)[C@]31CO1	-22.1% (active)
C/C=C\C(=O)O[C@@H]1CC2O[C@@H]3C=C(C)C(=O)C[C@]3(C)[C@]1(C)[C@]21CO1	-12.2% (active)
O=C(CCCc1ccc(N(CCCl)CCCl)cc1)OCc1ccccc1	105% (inactive)
C/C=C/CC(C)C(O)[C@H](NC(=O)[C@@H]1CCCN1C(=O)C(C)(C)NC(=O)CCCCCCCCC)C(=O)NC(C)(C)C(=O)N[C@@H](CCC(N)=O)C(=O)N[C@H](CCC(N)=O)C(=O)NC(C)(C)C(=O)NC(C)(C)C(=O)N[C@@H](CCC(N)=O)C(=O)N[C@H](CC(C)C)C(=O)N[C@H](CO)CC(C)C (stereo not given in full)	60% (inactive) and 47.2% (inactive)
N#Cc1nc(-c2ccccc2)oc1N1CCC(S(=O)(=O)F)CC1	101% (inactive)
CC(C)(O)/C=C/C(=O)[C@](C)(O)[C@H]1[C@H](O)C[C@@]2(C)[C@H]3CC=C4[C@@H](C[C@H](O)C(=O)C4(C)C)[C@]3(C)C(=O)C[C@]12C	18.3% (inactive)
C/C=C/CC(C)C(O)[C@H](NC(=O)[C@@H]1CCCN1C(=O)C(C)(C)NC(=O)CCCCCCC)C(=O)N[C@@](C)(CC)C(=O)N[C@@H](CCC(N)=O)C(=O)N[C@H](CCC(N)=O)C(=O)NC(C)(C)C(=O)NC(C)(C)C(=O)N[C@@H](CCC(N)=O)C(=O)N[C@H](CC(C)C)C(=O)N[C@H](CO)CC(C)C (stereo not given in full)	108% (inactive) and 44.5% (inactive)
COc1cc(OC)c(S(=O)(=O)N(CCCl)CCCl)cc1C(=O)/C=C/c1ccc(Cl)cc1	83.4% (inactive)
COc1cc2c(O[C@@H]3OC[C@H](O)[C@H](O)[C@H]3O)c3c(c(-c4ccc5c(c4)OCO5)c2cc1OC)C(=O)OC3	74% (inactive)
C[C@@H]1CCC/C=C/[C@H]2C[C@@H](O)C[C@@H]2[C@@H](O)/C=C/C(=O)O1	22.1% (inactive)
CC1=C(CN(O)C(N)=O)C2=C(C)C3(CC3)[C@@](C)(O)C(=O)C2=C1	-0.96% (active)
CC(C)=CCc1c2c(c(O)c3c1O[C@]14C(=C[C@@H]5C[C@H]1C(C)(C)O[C@@]4(C/C=C(/C)C(=O)O)C5=O)C3=O)C=CC(C)(C)O2	-63.6% (active)
